Source: PubChem
Hits are enriched below; roughly 11% of the tested compounds scored in any of these assays.
Sm TGR block: qHTS Assay for the Inhibitors of Schistosoma Mansoni Peroxiredoxins; purified TGR, DTNB reduction, TNB absorbance 405 nm; AID 485364, 2010; Potency, µM (series often up to 114 µM), inactives show at the highest dose activity change, negative = inhibition, most hits filed as inhibitors; hit rate 3% among 360,000; Schistosoma mansoni thioredoxin glutathione reductase (TGR), Q962Y6; note: % is set by controls: 0 for no effect and ±100 for the full control effect; nearly all actives have a fitted effect of over 60% in size
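Kinetic colorimetric format: TGR-catalysed, NADPH-driven DTNB reduction monitored via TNB absorbance. Enzyme dispensed at 20 nM; compound exposure 15 min at room temperature before reaction start.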
AMA1-RON2 inh: qHTS for Inhibitors of AMA1-RON; Towards Development of Antimalarial Drug Lead: Primary Screen. AID 720542, 2013. Potency, µM (highest dose often 58.2 µM), without a hit: at the highest dose activity change, negative = inhibition, usual class: inhibitors. AlphaScreen AMA1-biotinylated RON2 peptide binding. Plasmodium falciparum AMA1 (3D7) - RON2 peptide interaction. hit rate 0.2% among 360,000;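 note: 0% = vehicle wells and -100% = peptide control; nearly all actives have a fitted effect of over 45% in size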
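AMA1 (3D7) with his tag at 25 nM final met compounds first, then biotinylated RON2 peptide at 25 nM; detection used donor plus acceptor beads, 10 µg/mL apiece, read by AlphaScreen after 30 min at room temperature.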
Pf growth 48h: Primary qHTS for delayed death inhibitors of the malarial parasite plastid, 48 hour incubation; P. falciparum luciferase growth in erythrocytes, 48 h; Potency, µM (top dose mostly 28.7 µM), without a hit: top-dose activity change, negative = inhibition, most hits filed as inhibitors; hit rate 5.9% among 310,000; AID 504832, 2011; note: % is set by controls: 0 for no effect and ±100 for the full control effect
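Read-out is firefly luciferase luminescence from an integrated reporter in P. falciparum, so falling signal marks reduced parasite growth. Infected erythrocytes were at 2% hematocrit and 0.1% parasitemia (final) in Albumax-supplemented RPMI 1640.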
NS1 inh: qHTS Assay for Inhibitors of Influenza NS1 Protein Function; Potency, µM (titrated, usually from 46.1 µM), inactives show top-dose activity, positive = more growth; hit rate 0.4% among 270,000; calls by dose curve; note: actives are rising curves; nearly all actives have a fitted effect of over 50% in size
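Compounds were scored for reversing the slow growth caused by influenza A NS1 in S. cerevisiae, measured by optical density at 600 nm. Assay medium contained 2% galactose at pH 6.0; NS1-free yeast of the same strain were the positive control.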
Pf growth 96h: Primary qHTS for delayed death inhibitors of the malarial parasite plastid, 96 hour incubation; P. falciparum luciferase reporter growth, 96 h; Potency, µM (doses to about 28.7 µM), for inactives: at the highest dose activity change, negative = inhibition, usual class: inhibitors; hit rate 6.9% among 320,000; AID 504834, 2011; note: % is set by controls: 0 for no effect and ±100 for the full control effect
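Two parasite generations (96 h, 37 C, 5% CO2) of compound exposure in infected erythrocytes (0.05% parasitemia, 2% hematocrit). Luciferase-reporter P. falciparum; decreased luminescence indicates inhibited growth, aimed at apicoplast-acting delayed death.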
The depositor's hits bear a star. Unless noted, calls come from the whole dose curve; as a rule, active = well fitted curve in the direction sought with a large enough effect; inconclusive = small, poorly fitted or top-dose-only effect, or another doubt; inactive = no such curve, though single readings can be large; an effect the other way counts as inactive or inconclusive. Potency is the fitted concentration of half-maximal effect.

`COc1cccc(C2C3=C(N=c4s/c(=C\c5ccccc5O)c(=O)n42)c2ccccc2CC3)c1OC` (centres undefined) gave Sm TGR block 3%, Pf growth 48h 1.9µM* and Pf growth 96h 2.9µM*.
For Cc1cc(=O)[nH]c(NCCO)n1 the results were Sm TGR block -12%, AMA1-RON2 inh -8%, Pf growth 48h -9% and Pf growth 96h 3%.
Screening CCOC(=O)Cn1c(=O)oc2cc(S(=O)(=O)NC(C)c3ccccc3)ccc21 (centres undefined) returned Sm TGR block 6%, AMA1-RON2 inh -7%, NS1 inh 3% and Pf growth 96h 8.3µM*.
For COc1ccc(C(=O)OCC(=O)N2CCc3ccccc3C2)cc1OC the results were AMA1-RON2 inh -4%.
Screening CCOc1ccc(C(C)=O)cc1COC(=O)c1ccccc1C(=O)N(C)Cc1ccccc1 returned Sm TGR block 20µM*, AMA1-RON2 inh -7%, Pf growth 48h inconclusive and Pf growth 96h inconclusive.
Screening COP(=O)(OC)c1nc(-c2cccc3ccccc23)oc1NCc1ccccc1 returned Sm TGR block 7%, AMA1-RON2 inh -11%, Pf growth 48h inconclusive, NS1 inh 16% and Pf growth 96h inconclusive.
Screening O=c1[nH]c(Cc2ccc(F)cc2)nc2scc(-c3ccc(F)cc3)c12 returned Sm TGR block 0%, AMA1-RON2 inh 20%, Pf growth 48h -2%, NS1 inh 7% and Pf growth 96h inconclusive.
Screening Cc1ccc(S(=O)(=O)N2CCCCC2)cc1NC(=O)CNCc1ccco1 returned Sm TGR block 2%, AMA1-RON2 inh -6%, Pf growth 48h -1%, NS1 inh 0% and Pf growth 96h -17%.
`COc1cccc2c1C(=O)c1c(O)c3c(c(O)c1C2=O)C[C@](O)(C(C)=O)C[C@H]3O[C@@H]1C[C@@H](N)[C@@H](O)[C@@H](C)O1` gave Sm TGR block -15%, AMA1-RON2 inh -7%, Pf growth 48h 0.93µM* and Pf growth 96h 1.2µM*.
Screening CC(C)COC(=O)n1c(=O)oc2cc(S(=O)(=O)N3CCCCC3)ccc21 returned Sm TGR block 2%, AMA1-RON2 inh 4%, Pf growth 48h 8.3µM* and NS1 inh -15%.
Cc1c(C(=O)NCc2cccnc2)oc2ccc(S(=O)(=O)N3CCCC(C)C3)cc12 (centres undefined) was read as Sm TGR block 3%, AMA1-RON2 inh 14%, Pf growth 48h inconclusive, NS1 inh -31% and Pf growth 96h 5.9µM*.
`CCOC(=O)c1c(C)n(CC(O)CN(CC)CC)c2cc(Br)c(OC)cc12` (centres undefined) gave Sm TGR block 10%, AMA1-RON2 inh -3%, Pf growth 48h inconclusive and Pf growth 96h 15µM*.
`O=C(NCCN1CCOCC1)c1cc(-c2ccc(F)cc2)nc2ccccc12` gave Sm TGR block -4%, AMA1-RON2 inh -1%, Pf growth 48h inconclusive and Pf growth 96h -14%.
For COC(=O)C1C2CC3c4[nH]c5cc(OC)ccc5c4CCN3CC2CC(OC2CCCCO2)C1OC (centres undefined) the results were AMA1-RON2 inh 15%.
Screening CC(C(=O)NCC1CCCO1)c1ccc([N+](=O)[O-])cc1 (centres undefined) returned Sm TGR block -15%, AMA1-RON2 inh 5%, Pf growth 48h 8%, NS1 inh 6% and Pf growth 96h 15%.
COCCCn1c(SCC(=O)Nc2ccccc2F)nnc1-c1ccoc1C was read as Sm TGR block -19%, AMA1-RON2 inh 11%, Pf growth 48h 7%, NS1 inh 2% and Pf growth 96h 23%.
CC1(C)Cc2c(C#N)c(OCC(=O)c3ccc(Cl)cc3)nc(-c3ccoc3)c2CO1 was read as Sm TGR block 40µM*, AMA1-RON2 inh 46%, Pf growth 48h 22%, NS1 inh 12% and Pf growth 96h inconclusive.
